Reference: PubChem BioAssay (NCI)
Compounds without any hit were thinned out: in the full panel of roughly 79,000, 15% have a hit. No stated cut-off is given here; in the data, active means growth inhibition above about 70%; inactive means the rest.

Legend:
[1] = NCI Yeast Anticancer Drug Screen. Data for the rad50 strain (AID 155);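 further: 0% = growth of vehicle-only cultures of the same strain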; settings: S. cerevisiae rad50 strain growth inhibition; at 50.0 µM; hits give high values
Summary of the method: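 Inhibition values express reduced yeast growth in compound-treated cultures relative to vehicle-treated controls.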

[2] = NCI Yeast Anticancer Drug Screen. Data for the mec2-1 strain (AID 157); settings: S. cerevisiae mec2-1 strain, at 50.0 µM, hits give high values
Summary of the method: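 Cells of the genetically defined mec2-1 yeast strain are incubated with test compound. Inhibition of growth is calculated against vehicle-treated controls.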

[3] = NCI Yeast Anticancer Drug Screen. Data for the sgs1 mgt1 strain (AID 161);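 further: 0% = growth of cultures given vehicle only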; settings: S. cerevisiae sgs1 mgt1 strain, at 50.0 µM, hits give high values
Summary of the method: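 Test agents were incubated with a DNA-repair-mutant yeast strain. Growth was then read and compared against vehicle-treated controls.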

[4] = NCI Yeast Anticancer Drug Screen. Data for the cln2 rad14 strain (AID 165);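 further: 0% = growth equal to vehicle treated cultures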; settings: S. cerevisiae cln2 rad14 strain, at 50.0 µM, hits give high values
Summary of the method: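 The screen exposed genetically defined yeast (cln2 rad14) to test compounds and scored growth inhibition relative to vehicle-treated controls.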

[5] = NCI Yeast Anticancer Drug Screen. Data for the bub3 strain (AID 167); settings: S. cerevisiae bub3 mutant strain, at 50.0 µM, hits give high values
Summary of the method: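 Steps: expose the mutant yeast strain to compound; grow alongside vehicle-treated cultures; measure growth; express inhibition against the vehicle cultures.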

[6] = NCI Yeast Anticancer Drug Screen. Data for the mlh1 rad18 strain (AID 175); settings: S. cerevisiae mlh1 rad18 strain growth inhibition; at 50.0 µM; hits give high values
Summary of the method: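 Compound-treated yeast growth, normalised to vehicle controls. Strain bears defined DNA repair mutations.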

Measured: growth inhibition

Nc1c2cc3c(cc2c[n+]2ccc4ccccc4c12)OCO3
inactive: [1] 38.9% | [2] 44% | [3] 32.6% | [4] 19.9% | [5] 43.9% | [6] 54.5%

O=C1C(=S)Nc2c(F)cccc21
inactive: [1] 21.6% | [2] 51.4% | [3] 24.2% | [4] 39.6% | [5] 29.6% | [6] 31.9%

O=C(O)CC[C@H](NC(=O)c1ccc(-n2nc3ccc(O)cc3nc2=O)cc1)C(=O)O
inactive: [1] -6.65% | [2] -8.25% | [3] 11.9% | [4] 9.95% | [5] 33.8% | [6] 14.5%

CC(=O)Oc1ccc([N+](=O)[O-])cc1
inactive: [1] 16.9% | [2] 12.7% | [3] 27.4% | [4] -17.7% | [5] -1% | [6] 34%

CN1c2ccccc2C(=O)NC12CCN(Cc1ccccc1)CC2
inactive: [1] -30.2% | [2] -16.3% | [3] -12.8% | [4] 0.75% | [5] 12.3% | [6] -21.2%

NC(N)=NNC(=O)C(=O)O
inactive: [1] -4.5% | [2] -7.9% | [3] 3.85% | [4] -19.5% | [5] -7.6% | [6] 7.9%

COC(=O)C(C)n1c(C)csc1=S (stereo unspecified)
inactive: [1] -0.15% | [2] 4.85% | [3] -1.05% | [4] -26.4% | [5] 16.6% | [6] -0.55%

N#CC(C(=O)/C(=N\Nc1nc(=S)[nH]n1N)C(C#N)c1ccc(Cl)cc1)c1ccc(Cl)cc1 (stereo unspecified)
inactive: [1] -13.3% | [2] -10% | [3] -28.6% | [4] 4.45% | [5] -4.4% | [6] -4.95%

Nc1ccccc1CCO
inactive: [1] 14.5% | [2] -6.75% | [3] 30.9% | [4] 13.2% | [5] -5.8% | [6] 19.5%

N#CC1C(=O)NC(=S)NC1c1ccc2c(c1)CCC2 (stereo unspecified)
inactive: [1] -12.9% | [2] -6.7% | [3] -22.9% | [4] -18.8% | [5] -7.15% | [6] 4.1%

Cn1nc(-c2ccccc2)c([N+](=O)[O-])c1NCc1ccccc1
inactive: [1] -0.8% | [2] -1.95% | [3] -4.4% | [4] -29.1% | [5] 6.4% | [6] 1.15%

CO/[N+]([O-])=C\C(=O)N/C=C/C(=O)O
inactive: [1] 19.1% | [2] 5.85% | [3] 7.3% | [4] 18.7% | [5] 23.6% | [6] 15.2%

Cc1ccc(CCC=O)cc1
inactive: [1] 30.6% | [2] -4.1% | [3] 17.4% | [4] -37.9% | [5] -8.5% | [6] 29.4%

Cc1cc(N(CCC#N)CCC#N)ccc1/C(N=Nc1ccccc1)=N\NC(=O)c1cc(Cl)ccc1O
inactive: [1] 18.8% | [2] 9.8% | [3] 2.7% | [4] -3% | [5] -17.4% | [6] 30.9%

CC(=O)Cc1nc(N)nc(Nc2ccc(Cl)c(Cl)c2)n1
inactive: [1] -8.9% | [2] 13.7% | [3] -10.1% | [4] -11.3% | [5] -13% | [6] -20.5%

CC1(C)C2CC3C(C2)C31C
inactive: [1] 1% | [2] 3.6% | [3] -10.2% | [4] 5.35% | [5] 1.3% | [6] -0.75%

COc1ccc(COCc2ccc(OC)cc2)cc1
inactive: [1] 4.55% | [2] -10.6% | [3] 8.7% | [4] -66.5% | [5] 13.8% | [6] 12.7%

C(=N[C@H]1CCCC[C@H]1N=Cc1ccc[nH]1)c1ccc[nH]1
inactive: [1] 14.8% | [2] -3.6% | [3] 8.75% | [4] 3.45% | [5] 13.9% | [6] 20.7%

CC(=O)SCCCCl
inactive: [1] -9.25% | [2] 2.1% | [3] 11.2% | [4] -1.25% | [5] 8.25% | [6] -11.3%

C/C=C/c1ccc(O)c(OC)c1
inactive: [1] 13.1% | [2] -11.6% | [3] 4.85% | [4] -5.95% | [5] -3.25% | [6] -9.3%

CSc1nc(N)n2nc(C)cc2n1
inactive: [1] -9.3% | [2] -13.7% | [3] 10.2% | [4] 6.9% | [5] 33.3% | [6] -3.8%
